The source of these data is PubChem BioAssay.

SMILES strings stand for the structures. Several values for one entry are separate records, joined by “and”; a condition that tells them apart may be missing. Equal entries are not always repeated. Values without a mark were called inactive. Activity calls are given as the source filed them.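 Rule for the calls, unless noted: active = aptamer binding inhibition above 30%, about 3 SD of noise from non-fluorescent compounds; inactive = inhibition at or below 30%.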

Beta-adrenergic receptor kinase 1 (Homo sapiens), sequence (P25098 whole entry, looked up): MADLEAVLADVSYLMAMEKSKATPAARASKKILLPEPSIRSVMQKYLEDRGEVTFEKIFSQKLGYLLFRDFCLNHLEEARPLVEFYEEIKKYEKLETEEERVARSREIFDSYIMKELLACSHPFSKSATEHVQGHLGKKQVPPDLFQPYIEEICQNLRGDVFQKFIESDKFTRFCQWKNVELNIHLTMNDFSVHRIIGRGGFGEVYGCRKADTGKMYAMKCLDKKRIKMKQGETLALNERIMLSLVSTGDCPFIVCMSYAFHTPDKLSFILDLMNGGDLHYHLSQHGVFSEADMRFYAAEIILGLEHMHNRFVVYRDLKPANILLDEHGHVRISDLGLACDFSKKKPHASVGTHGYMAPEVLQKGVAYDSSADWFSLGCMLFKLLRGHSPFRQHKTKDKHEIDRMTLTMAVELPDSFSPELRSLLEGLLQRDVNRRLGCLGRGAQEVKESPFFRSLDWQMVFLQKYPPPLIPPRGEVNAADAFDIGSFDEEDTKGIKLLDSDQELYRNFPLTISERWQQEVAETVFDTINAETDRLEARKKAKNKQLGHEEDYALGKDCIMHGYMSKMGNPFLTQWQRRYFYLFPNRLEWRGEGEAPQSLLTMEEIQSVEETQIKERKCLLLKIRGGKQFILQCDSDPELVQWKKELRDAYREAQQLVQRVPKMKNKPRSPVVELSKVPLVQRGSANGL

One test concerns the target Beta-adrenergic receptor kinase 1 (Homo sapiens) (UniProt P25098). Kind of test: GRK2 binders displacing RNA aptamer, biochemical, validation, human GRK2, bead flow cytometry (AID 488806). To be noted: bead-bound GRK2, FAM-aptamer displacement, at 10 µM, stronger effect = higher value.
As to `COc1cc(C2NCCc3c2[nH]c2ccccc32)ccc1OC(C)C` (stereo not given), the aptamer binding inhibition is 0%.

With `O=C(CSCc1ccccc1)NCCCN1CCOCC1`, the aptamer binding inhibition is 3%.

In the case of `O=C(N1CCCCC1)C1(c2ccccc2)CCOCC1`, the aptamer binding inhibition is 1%.

On to `CCCC(=O)O[C@]1(C(=O)COC(C)=O)CC[C@H]2[C@@H]3C[C@H](F)C4=CC(=O)C=C[C@]4(C)[C@@]3(F)[C@@H](O)C[C@@]21C`, for which the aptamer binding inhibition was 3%.

Regarding `O=c1ccc2c(o1)/C(=C/C=C(Cl)Cl)CCC2`, the aptamer binding inhibition is 2%.

Consider `COc1cc(Cc2cnc(N)nc2N)cc(OC)c1OC`, for which the aptamer binding inhibition is 2% and -4%.

On to `O=C(CC(NC(=O)OCc1ccccc1)C(=O)O)OCc1ccccc1` (stereo not given), for which the aptamer binding inhibition is 4%.

In the case of `O=c1c(-c2ccccc2)c(O)c2cccc3c2n1CCC3`, the aptamer binding inhibition is -3%.

Regarding `O=C(O)C1CCN(C(=O)COc2ccc3c4c(c(=O)oc3c2)CCC4)CC1`, the aptamer binding inhibition was 1%.

`CCOC(=O)c1cccc(P(C)(C)=O)c1`: the aptamer binding inhibition is 3%.

`O=C(O)c1cc2cc(F)ccc2[nH]1`: the aptamer binding inhibition is 3%.

Consider `O=C(O)c1ccccc1C(=O)OCCCCOC(=O)c1ccccc1C(=O)O`, for which the aptamer binding inhibition is 6%.

As to `Cn1nc(-c2ccc(Cl)cc2)nc2c(=O)n(C)c(=O)nc1-2`, the aptamer binding inhibition is 45% (active).

Regarding `O=c1[nH]c(=O)n([C@H]2C[C@H](O)[C@@H](CO)O2)cc1C(F)(F)F`, the aptamer binding inhibition is 1%.

Regarding `COc1ccc(-c2cc(C(=O)N3CCOCC3)c3cc(C)ccc3n2)cc1`, the aptamer binding inhibition is 1%.

In the case of `Cc1ccc2c(c1)c1c3n2CCCN(Cc2ccccc2)C3CCC1` (stereo not given), the aptamer binding inhibition was 0%.

`CCCCCCCC(=O)OCC(O)CO` (stereo not given): the aptamer binding inhibition was 3%.

Regarding `S=C(c1ccc2c(c1)OCO2)N1CCCCC1`, the aptamer binding inhibition was -2%.

Regarding `COc1cc2cc(C)nc(Cc3cccc4ccccc34)c2cc1OC`, the aptamer binding inhibition is 3%.

Regarding `CCn1cc(C(=O)O)c(=O)c2ccc(C)nc21`, the aptamer binding inhibition is -1%.

As to `c1coc(-c2nnc3n2C2(CCCC2)Cc2ccccc2-3)c1`, the aptamer binding inhibition was 4%.

Regarding `COc1ccc(Cc2noc(CN(C)CCN3CCc4ccccc4C3)n2)cc1OC`, the aptamer binding inhibition was 6%.

In the case of `CC1(C)c2ccccc2N2CC(=O)NC21/C=C/c1ccco1` (stereo not given), the aptamer binding inhibition is 0%.

As for `CC12CC(c3ccccc3O1)C(C(=O)N1CCOCC1)C(=O)N2` (stereo not given), the aptamer binding inhibition was 6%.

For `O=C1CC(c2ccc(OCCCCCOc3ccc(C4CC(=O)NC4=O)cc3)cc2)C(=O)N1` (stereo not given), the aptamer binding inhibition is 3%.

Consider `O=c1[nH]c(=O)n(C2CCCO2)cc1F` (stereo not given), for which the aptamer binding inhibition is 7%.

On to `NC(N)=NC(=O)Cc1c(Cl)cccc1Cl`, for which the aptamer binding inhibition is -1%.

Take `CCOC(=O)Cn1c(C)cc(=O)c2ccccc21`: the aptamer binding inhibition is 0%.

As to `Cc1ccc(C(=O)Nc2ccccc2C(=O)NC(C(=O)O)C(C)C)cc1` (stereo not given), the aptamer binding inhibition is 3%.

`Cc1cc(O)c2/c(=N\N)c(-c3csc(C)n3)coc2c1`: the aptamer binding inhibition was 3%.

Take `O=C(CN1C(=O)/C(=C/c2cccc(Br)c2)SC1=S)Nc1cccnc1`: the aptamer binding inhibition was 0%.

For `COc1ccc2[nH]c(CN3CCN(CC(C)C)C(CCO)C3)c(C)c2c1` (stereo not given), the aptamer binding inhibition was 3%.

With `CC[N+](C)(C)c1cccc(O)c1`, the aptamer binding inhibition was 56% (active).

Take `COc1cccc2c(=O)c(C/C=C(/C)Cl)c(C)[nH]c12`: the aptamer binding inhibition was 3%.

Consider `O=C(N/N=C/c1ccc([N+](=O)[O-])o1)c1ccc(O)cc1`, for which the aptamer binding inhibition is -1%.

For `CC(=O)N1CCn2c3c(c4cc(C)ccc42)CCCC31` (stereo not given), the aptamer binding inhibition is 0%.

Take `Cc1ccc(CN2CCN(CCCc3ccccc3)CC2CCO)cc1` (stereo not given): the aptamer binding inhibition was 1%.

As to `CCC(C(=O)Nc1ccc2c(c1)OCCO2)c1ccccc1` (stereo not given), the aptamer binding inhibition is -1%.

Consider `CN(C)CCC=C1c2ccccc2CCc2ccccc21`, for which the aptamer binding inhibition is 2%.

For the compound `CN(C)c1ccc(CNCCC(Cc2ccccc2)c2ccco2)cc1` (stereo not given), the aptamer binding inhibition was -4%.

Another test deals with Beta-2 adrenergic receptor (Homo sapiens) (UniProt P07550). Kind of test: beta2AR agonists driving receptor internalization, pilot screen, cell-based, FAP fluorogen, flow cytometry, validation set (AID 504459;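 active = percent response above 42, roughly 3 SD of non-fluorescent test compounds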;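 note: agonist-driven loss of surface beta2AR via internalization measured by FAP dye flow cytometry; reference of the scale not given here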). Conditions: Am2.2-beta2AR cells, FAP surface receptor flow cytometry; at 10 µM; stronger effect = higher value.
Beta-2 adrenergic receptor (Homo sapiens), sequence (P07550 whole entry, looked up): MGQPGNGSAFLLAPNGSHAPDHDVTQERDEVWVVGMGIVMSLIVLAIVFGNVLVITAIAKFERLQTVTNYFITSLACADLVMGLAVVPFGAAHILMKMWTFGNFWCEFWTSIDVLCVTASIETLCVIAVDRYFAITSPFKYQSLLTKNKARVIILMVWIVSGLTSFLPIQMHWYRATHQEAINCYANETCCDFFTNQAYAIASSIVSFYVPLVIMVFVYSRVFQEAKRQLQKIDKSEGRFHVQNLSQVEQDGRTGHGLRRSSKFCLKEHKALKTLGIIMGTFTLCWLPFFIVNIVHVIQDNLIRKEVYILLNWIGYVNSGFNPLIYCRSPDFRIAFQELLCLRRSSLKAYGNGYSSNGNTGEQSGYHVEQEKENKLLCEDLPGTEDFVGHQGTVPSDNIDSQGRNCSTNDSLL
`COc1cc(C2NCCc3c2[nH]c2ccccc32)ccc1OC(C)C` (stereo not given): the response was 9.28%.

As for `O=C(CSCc1ccccc1)NCCCN1CCOCC1`, the response is -1.38%.

Turning to `O=C(N1CCCCC1)C1(c2ccccc2)CCOCC1`, the response was -7.86%.

As for `CCCC(=O)O[C@]1(C(=O)COC(C)=O)CC[C@H]2[C@@H]3C[C@H](F)C4=CC(=O)C=C[C@]4(C)[C@@]3(F)[C@@H](O)C[C@@]21C`, the response was 4.32%.

For the compound `O=c1ccc2c(o1)/C(=C/C=C(Cl)Cl)CCC2`, the response was 62.6% (active).

For `COc1cc(Cc2cnc(N)nc2N)cc(OC)c1OC`, the response was -5.11%.

As to `O=C(CC(NC(=O)OCc1ccccc1)C(=O)O)OCc1ccccc1` (stereo not given), the response is -5.78%.

Regarding `O=c1c(-c2ccccc2)c(O)c2cccc3c2n1CCC3`, the response is -27.7%.

Consider `O=C(O)C1CCN(C(=O)COc2ccc3c4c(c(=O)oc3c2)CCC4)CC1`, for which the response is -31%.

As to `CCOC(=O)c1cccc(P(C)(C)=O)c1`, the response is -6.13%.

`O=C(O)c1cc2cc(F)ccc2[nH]1`: the response was 0.15%.

For `O=C(O)c1ccccc1C(=O)OCCCCOC(=O)c1ccccc1C(=O)O`, the response is -3.48%.

Regarding `Cn1nc(-c2ccc(Cl)cc2)nc2c(=O)n(C)c(=O)nc1-2`, the response was 17.6%.

Take `O=c1[nH]c(=O)n([C@H]2C[C@H](O)[C@@H](CO)O2)cc1C(F)(F)F`: the response was -1.49%.

For `COc1ccc(-c2cc(C(=O)N3CCOCC3)c3cc(C)ccc3n2)cc1`, the response is -16.3%.

For the compound `Cc1ccc2c(c1)c1c3n2CCCN(Cc2ccccc2)C3CCC1` (stereo not given), the response is 14.8%.

On to `CCCCCCCC(=O)OCC(O)CO` (stereo not given), for which the response was -8.74%.

For the compound `S=C(c1ccc2c(c1)OCO2)N1CCCCC1`, the response was -5.76%.

Take `COc1cc2cc(C)nc(Cc3cccc4ccccc34)c2cc1OC`: the response is 9.84%.

With `CCn1cc(C(=O)O)c(=O)c2ccc(C)nc21`, the response was 3.04%.

As for `c1coc(-c2nnc3n2C2(CCCC2)Cc2ccccc2-3)c1`, the response was -2%.

As to `COc1ccc(Cc2noc(CN(C)CCN3CCc4ccccc4C3)n2)cc1OC`, the response is -6.59%.

For `CC1(C)c2ccccc2N2CC(=O)NC21/C=C/c1ccco1` (stereo not given), the response is 5.81%.

As for `CC12CC(c3ccccc3O1)C(C(=O)N1CCOCC1)C(=O)N2` (stereo not given), the response was 6.73%.

As to `O=C1CC(c2ccc(OCCCCCOc3ccc(C4CC(=O)NC4=O)cc3)cc2)C(=O)N1` (stereo not given), the response was 4.67%.

For the compound `O=c1[nH]c(=O)n(C2CCCO2)cc1F` (stereo not given), the response is -4.34%.

For the compound `NC(N)=NC(=O)Cc1c(Cl)cccc1Cl`, the response was -1.1%.

Take `CCOC(=O)Cn1c(C)cc(=O)c2ccccc21`: the response is 8.73%.

For `Cc1ccc(C(=O)Nc2ccccc2C(=O)NC(C(=O)O)C(C)C)cc1` (stereo not given), the response was -2.49%.

On to `Cc1cc(O)c2/c(=N\N)c(-c3csc(C)n3)coc2c1`, for which the response is 2.22%.

`O=C(CN1C(=O)/C(=C/c2cccc(Br)c2)SC1=S)Nc1cccnc1`: the response was -8.62%.

`COc1ccc2[nH]c(CN3CCN(CC(C)C)C(CCO)C3)c(C)c2c1` (stereo not given): the response is -3.42%.

With `CC[N+](C)(C)c1cccc(O)c1`, the response was -3.94%.

Take `COc1cccc2c(=O)c(C/C=C(/C)Cl)c(C)[nH]c12`: the response was 3.25%.

For `O=C(N/N=C/c1ccc([N+](=O)[O-])o1)c1ccc(O)cc1`, the response is -5.96%.

As for `CC(=O)N1CCn2c3c(c4cc(C)ccc42)CCCC31` (stereo not given), the response is 14.2%.

As to `Cc1ccc(CN2CCN(CCCc3ccccc3)CC2CCO)cc1` (stereo not given), the response was 9.66%.

Consider `CCC(C(=O)Nc1ccc2c(c1)OCCO2)c1ccccc1` (stereo not given), for which the response is 3.82%.

Regarding `CN(C)CCC=C1c2ccccc2CCc2ccccc21`, the response is -0.14%.

With `CN(C)c1ccc(CNCCC(Cc2ccccc2)c2ccco2)cc1` (stereo not given), the response was 9.55%.
